{
  "source": "PubChem BioAssay (Tox21)",
  "note": "Inconclusive results are not listed. Entries that show only a call come without a potency. The source made the active and inactive calls. The call rests on the fitted dose curve; in most records, active means well fitted inhibition curve with a large enough effect in the repeat runs; inconclusive means weak or mixed curves; inactive means no such curve, though single readings can be large or run the other way.",
  "data": [
    {"experiment": "qHTS assay to identify small molecule antagonists of the thyroid receptor (TR) signaling pathway (AID 743065); further: nearly all actives have a fitted effect of over 55% in size; further: potency means the concentration at half of the fitted maximal effect", "conditions": "GH3.TRE-Luc, T3-stimulated luciferase inhibition, 23.5 h; series mostly up to 70.3 µM", "excerpt": "U.S. Tox21 Program National Center for Advancing Translational Sciences [NCATS] NIH Chemical Genomics Center [NCGC] U.S. Environmental Protection Agency [EPA] National Institutes of Environmental Health Sciences [NIEHS] National Toxicology Program [NTP] U.S. Food and Drug Administration [FDA] Tox21 Assay Overview: Thyroid receptor (TR), a nuclear hormone receptor, plays an important role in development, proliferation, differentiation, metabolism, brain function, and cardiovascular system. […] To profile the Tox21 10K compound library in TR signaling, a cell-based GH3-TRE-Luc assay (GH3.TRE-Luc cell line, developed by the laboratory of Dr. Albertinka J. Murk, Wageningen University) was used to measure the inhibition of TR. GH3 (rat pituitary tumor) cells stably expressing a TR activity sensor consisting of two TR response elements and a luciferase reporter gene.\nTox21 Assay Protocol Summary: GH3.TRE-Luc cells were dispensed at 1500 cells/4 uL/well into 1536-well white solid bottom plates using a Multidrop Combi dispenser (Thermo Fisher Scientific Inc., Waltham, MA). After the assay plates were incubated at 37 C for 4 hours, 23 nL of library compound or DMSO controls was transferred to the assay plates by a pintool station (Kalypsys, San Diego, CA), followed by addition of 1 ul of T3 (1 nM, final concentration in the wells) to stimulate TR transactivation. The assay plates were incubated at 37 C for 23.5 h, and then 1 uL of CellTiter-Fluor reagent (Promega, Madision, WI) of measuring cytotoxicity was added to each well using a Bioraptr Flying Reagent Dispenser (FRD) workstation (Beckman Coulter, Indianapolis, IN, USA). The plates were incubated at 37 C and 5% CO2 for additional 30 min, and fluorescence intensity was measured by a ViewLux plate reader (PerkinElmer, Shelton, CT). For measuring luciferase reporter gene activity, 4 uL of ONE-Glo Luciferase Assay reagent (Promega) was added to each well using a Bioraptr FRD (Beckman Coulter), followed by 30 min incubation at room temperature. The luminescence intensity of plates was recorded by a ViewLux plate reader (PerkinElmer, Shelton, CT).", "values": [
      {"compound": "NC(N)=NCC1COC2(CCCCC2)O1", "note": "(stereo not given)", "Potency": "inactive"},
      {"compound": "NC(=O)[C@@H]1CCCN1C(=O)[C@H](Cc1cnc[nH]1)NC(=O)[C@@H]1CCC(=O)N1", "Potency": "inactive"},
      {"compound": "CCN(CC)CCOC[C@H]1O[C@@H](O)[C@H](OCCN(CC)CC)[C@@H](O)[C@@H]1O", "Potency": "inactive"},
      {"compound": "CC(=O)Nc1ccc(OC(C)=O)cc1", "Potency": "inactive"},
      {"compound": "COC(=O)C[C@](O)(CCCC(C)(C)O)C(=O)O[C@@H]1C(OC)=CC23CCCN2CCc2cc4c(cc2[C@H]13)OCO4", "note": "(stereo not given in full)", "Potency": "0.0376 µM (active)"},
      {"compound": "NCC(O)CC(=O)O", "note": "(stereo not given)", "Potency": "inactive"},
      {"compound": "NC(=O)C1c2ccccc2CCc2ccccc21", "Potency": "inactive"},
      {"compound": "CC(=O)[C@]1(O)Cc2c(O)c3c(c(O)c2[C@@H](O[C@H]2C[C@H](N)[C@H](O)[C@H](C)O2)C1)C(=O)c1ccccc1C3=O", "Potency": "0.119 µM (active)"},
      {"compound": "C=CC1=C(C(=O)O)N2C(=O)[C@@H](NC(=O)/C(=N/OCC(=O)O)c3csc(N)n3)[C@H]2SC1", "note": "(stereo in doubt)", "Potency": "inactive"},
      {"compound": "CC(C)Cc1ccc([C@H](C)C(=O)O)cc1", "Potency": "inactive"},
      {"compound": "Cc1cccc(C)c1NC(=O)C1CCCCN1C", "note": "(stereo not given)", "Potency": "inactive"},
      {"compound": "CCCCCCCCCC(=O)NO", "Potency": "inactive"},
      {"compound": "CCCCCCCCCCCCCCCCCCNC(=O)OC1CCN(C(=O)OC[C@H](COC(=O)N(Cc2cccc[n+]2CC)C(=O)c2ccccc2OC)OC)CC1", "Potency": "13.3 µM (active)"},
      {"compound": "C[S+](C)CCC(N)C(=O)O", "note": "(stereo not given)", "Potency": "inactive"},
      {"compound": "CN[C@H](CC(C)C)C(=O)N[C@H]1C(=O)N[C@@H](CC(N)=O)C(=O)N[C@H]2C(=O)N[C@H]3C(=O)N[C@H](C(=O)N[C@@H](C(=O)O)c4cc(O)cc(O)c4-c4cc3ccc4O)[C@H](O)c3ccc(c(Cl)c3)Oc3cc2cc(c3O[C@@H]2O[C@H](CO)[C@@H](O)[C@H](O)[C@H]2O[C@H]2C[C@](C)(N)C(O)[C@H](C)O2)Oc2ccc(cc2Cl)[C@H]1O", "note": "(stereo not given in full)", "Potency": "inactive"},
      {"compound": "CN1C(=O)C[C@@H](C(=O)N[C@@H](Cc2cnc[nH]2)C(=O)N2CCC[C@H]2C(N)=O)NC1=O", "Potency": "inactive"},
      {"compound": "CC(C)c1ncc([N+](=O)[O-])n1C", "Potency": "inactive"},
      {"compound": "Clc1nc(C(Cl)(Cl)Cl)c(Cl)c(Cl)c1Cl", "Potency": "17.2 µM (active)"},
      {"compound": "COc1ccc(/C=C/C(=O)O)cc1", "Potency": "inactive"},
      {"compound": "CO/N=C(\\C(=O)N[C@@H]1C(=O)N2C(C(=O)O)=C(COC(C)=O)CS[C@H]12)c1csc(N)n1", "note": "(stereo in doubt)", "Potency": "inactive"},
      {"compound": "O=C(O)c1ccc(NC2OC[C@@H](O)[C@H](O)[C@H]2O)cc1", "note": "(stereo not given in full)", "Potency": "inactive"},
      {"compound": "CC[C@@H](C)[C@H](N)C(=O)O", "Potency": "inactive"},
      {"compound": "C[C@H]1O[C@@H](O[C@H]2CC[C@@]3(C)[C@H](CC[C@@H]4[C@@H]3C[C@@H](O)[C@]3(C)[C@@H](C5=CC(=O)OC5)CC[C@]43O)C2)C[C@H](O)[C@@H]1O[C@H]1C[C@H](O)[C@H](O[C@H]2C[C@H](O)[C@H](O[C@@H]3O[C@H](CO)[C@@H](O)[C@H](O)[C@H]3O)[C@@H](C)O2)[C@@H](C)O1", "Potency": "inactive"},
      {"compound": "Cc1cc(N)c2ccccc2[n+]1CCCCCCCCCC[n+]1c(C)cc(N)c2ccccc21", "Potency": "11.4 µM (active)"},
      {"compound": "COC(=O)[C@H]1[C@H]2C[C@H]3c4[nH]c5ccccc5c4CCN3C[C@H]2CC[C@@H]1O", "Potency": "inactive"},
      {"compound": "O=C(N[C@H](CO)[C@H](O)c1ccc([N+](=O)[O-])cc1)C(Cl)Cl", "Potency": "inactive"},
      {"compound": "CCCOC(=O)c1ccccc1O", "Potency": "inactive"},
      {"compound": "O=C[C@H](O)[C@@H](O)[C@@H](O)[C@H](O)CO", "Potency": "inactive"},
      {"compound": "C/C(=C(/CCO)SSCC1CCCO1)N(C=O)Cc1cnc(C)nc1N", "note": "(stereo not given)", "Potency": "inactive"},
      {"compound": "CCc1ncnc2cc(OC)c(OC)cc12", "Potency": "inactive"},
      {"compound": "N[C@@H](Cc1ccc(O)c(O)c1)C(=O)O", "Potency": "inactive"},
      {"compound": "CN[C@@H]1[C@@H](O[C@H]2O[C@H](CO)[C@@H](N)[C@H](O)[C@H]2O)O[C@H]2C[C@@H](N)[C@@H](O[C@H]3[C@H](O)[C@@H](O)[C@H](N)C[C@@H]3N)O[C@@H]2[C@@H]1O", "Potency": "inactive"},
      {"compound": "CC(=O)OCC(=O)[C@@]1(O)CC[C@H]2[C@@H]3C[C@H](C)C4=CC(=O)C=C[C@]4(C)[C@H]3[C@@H](O)C[C@@]21C", "Potency": "inactive"},
      {"compound": "Cc1cc(C(=O)NCCc2ccc(S(=O)(=O)NC(=O)NN3CCCCCC3)cc2)no1", "Potency": "inactive"},
      {"compound": "CC(C)OC(=O)Nc1ccc2nc(-c3cscn3)[nH]c2c1", "Potency": "3.76 µM (active)"},
      {"compound": "C[C@@H]1C(=O)NC2=Nc3cccc(Cl)c3CN21", "Potency": "inactive"},
      {"compound": "COc1cccc(-c2ccc(/C=C\\CN3CCCCCC3)cc2Cl)c1", "Potency": "21.6 µM (active)"},
      {"compound": "COC(=O)C(CN)c1c[nH]c2ccc(OC)cc12", "note": "(stereo not given)", "Potency": "inactive"},
      {"compound": "CC(=O)O[C@H]1C[C@@H]2CC[C@@H]3[C@H](CC[C@@]4(C)[C@H]3C[C@H]([N+]3(C)CCCCC3)[C@@H]4OC(C)=O)[C@@]2(C)C[C@@H]1[N+]1(C)CCCCC1", "Potency": "inactive"},
      {"compound": "Cc1ccc(C(C)(C)c2ccc(C)cc2)cc1", "Potency": "inactive"}
    ]}
  ]
}
